Measured values as given in PubChem BioAssay (NCI).
The panel holds about 83,000 compounds, 20% with a hit somewhere; the sample as a whole holds those more often.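 Plates (96-well) were seeded with cells, treated with compound at one concentration, and incubated for 48 hours before percent growth was determined.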 The source made the active and inactive calls.

Tested on: MCF7 breast
Experiment: NCI-60 one-dose screen, 48 h (100 = growth as untreated, 0 = no growth, -100 = all killed)
Settings: 10 µM unless noted
Procedure: Growth inhibition of the MCF7 human tumor cell line is measured as a screen for anti-cancer activity. Cells are grown in 96 well plates and exposed to the test compound for 48 hours. Compounds are tested at a single concentration, which is 10^-5 M for most compounds. The reported endpoint is percent growth (GI% or GIPRCNT), where numbers from 0 - 100% represent growth inhibition, and numbers from -100% - 0 represent cell death. For example, a value of 40 represents 60% growth inhibition. A value of 0 means no net growth occurred over the course of the experiment. A value of -40 indicates 40% of cells at the beginning of the experiment died by the end of the experiment. A value of -100 means all cells are dead at the end of the experiment.
NCI-60 Human Tumor Cell Lines Screen was performed using the standard one-dose NCI protocol, which is described in more detail at https://dtp.cancer.gov/discovery_development/nci-60/default.htm.
Compounds with GIPRCNT values below 10 were considered active. Activity score was based on GIPRCNT using the following formula: […]
Score is 0 for GIPRCNT values of 100 or above, 50 for GIPRCNT values of 0, and 100 for GIPRCNT values of -100.

Compound	growth
CC(=O)[C@H]1CCC/C=C/[C@@H]2C[C@H](O)C[C@H]2[C@H](O)/C=C/C(=O)O1	3.81% (active)
C/C(=N\Nc1cc(C)nc2ccc(Br)cc12)c1ccc([N+](=O)[O-])cc1	43.9% (inactive)
COc1ccc(/C=C/c2nc(Nc3ccc(Cl)cc3)c3ccccc3n2)cc1	44% (inactive)
COCCCN1CC(O)=C(c2nc(-c3ccc(C)cc3)cs2)C1=N	360% (inactive)
CCN(CC)c1ccc(C(=O)c2ccccc2)cc1	98.7% (inactive)
Cc1ncc(C(=O)Nc2ccc(CN3CCN(C)CC3)c(C(F)(F)F)c2)cc1C#Cc1cnc(N)cc1C#N	-75.6% (active)
Cc1c(C(=O)NCCC(=O)NO)sc2ncnc(Nc3ccc(NC(=O)Nc4cccc(C(F)(F)F)c4)cc3)c12	89.2% (inactive)
NNC(=O)c1ccc(-n2nc(-c3ccccc3)c3ccccc32)cc1	74% (inactive)
COc1ccc(/C=C/C(=O)Nc2cc(/C=C\c3cc(OC)c(OC)c(OC)c3)cc(OC)c2OC)cc1OC	16.8% (inactive)
COc1ccc2[nH]c(O)c(/C=c3/cc4c(c(-c5ccc(F)cc5)n3)=Nc3ccccc3-4)c2c1	26.8% (inactive)
CC(=O)O[C@H]1Cc2c([nH]c3ccccc23)[C@@H](c2ccc(Cl)cc2)N1C(=O)CCNC(C)(C)C	34.3% (inactive)
COc1ccc(CC(C)=C(c2ccc(OCCN3CCCCCC3)cc2)c2ccc(OCCN3CCCCCC3)cc2)cc1	-90.2% (active)
O=S(=O)(NCCNc1nccc(-c2c(-c3cccc(O)c3)nc3occn23)n1)c1ccc(C(F)(F)F)cc1	67.2% (inactive)
O=C(NO)c1ccc(-n2nc(-c3ccccc3)c3ccccc32)cc1	22.4% (inactive)
COc1ccc(-c2nc(S(=O)(=O)c3ccccc3)c(S(=O)CC(=O)N3CCC(C)CC3)o2)cc1 (stereo not given)	24.3% (inactive)
CCN(CC)CCOc1ccc(NC(=O)C(C(C)C)N2C(=O)/C(=C/c3ccc(Br)cc3)SC2=S)cc1 (stereo not given)	19.3% (inactive)
Cc1cc2nc3c4ccc(Br)cc4n(CCN(C)C)c3nc2cc1C	0.513% (active)
O=C(CCN1CCCC1)Nc1ccc2c(Nc3ccc(F)cc3)c3ccccc3nc2c1	-19.9% (active)
N/C(=N\C(N)=N\c1nc2ccccc2s1)c1ccnc(Br)c1	16.6% (inactive)
CCNC(=O)Oc1ccc(/C(=C(\C)c2ccccc2)c2ccc(OCCN3CCCCC3)cc2)cc1	25.8% (inactive)

Compound	growth
CNC(=O)c1cccc(Cn2nc(C)c(NC(=O)c3ccc(COc4ccc(C(F)(F)F)cc4C)cc3)c2C)c1	21.7% (inactive)
COCc1cnccc1NC1CCCCCC1	97.2% (inactive)
C=C1C(=O)O[C@H]2[C@H]1CC/C(CNC(=O)CCc1ccc(OC)cc1)=C\CC[C@@]1(C)O[C@@H]21	33.5% (inactive)
COc1cccc(-c2nc3occn3c2-c2ccnc(NCCNS(=O)(=O)c3ccc(C(F)(F)F)cc3)n2)c1	80.9% (inactive)
C=C(C)[C@@H]1CC[C@]2(C(=O)N3CCN(C)CC3)CC[C@]3(C)[C@H](CC[C@@H]4[C@@]5(C)CC[C@H](O)C(C)(C)[C@@H]5CC[C@]43C)[C@@H]12	-79.6% (active)
Nc1c(C(=O)Nc2cccc3cnccc23)sc2nc3c(cc12)CN(Cc1ccccc1)CC3	96.5% (inactive)
Cc1nnc2c(Cc3ccccc3)nc3ccccc3n12	97.9% (inactive)
COc1ccc(C(=O)CC#N)cc1	96.7% (inactive)
CCOC(=O)c1cc(C#N)n2ccc3ccccc3c12	95.7% (inactive)
Oc1ccc(OCCOc2ccc(O)cc2)cc1	55.7% (inactive)
COc1ccc(C(=O)c2nc3ccccc3n2CC(=O)c2ccc(Cl)cc2)cc1	11.9% (inactive)
Nc1nc(Nc2ccccc2SSc2ccccc2Nc2nc(N)nc(-c3cccs3)n2)nc(-c2ccsc2)n1	68.1% (inactive)
Cn1ccnc1C(=O)/C=C/c1ccc(CC(=O)Nc2ccc(F)cc2)cc1	28% (inactive)
CCN1C(=O)N(CC)C2Nn3c(s/c(=C\c4ccc(OC)cc4)c3=O)=NC21 (stereo not given)	21% (inactive)
COc1cc2c(c(OC)c1OC)CCC(c1cccc(NC(=O)c3cccc(Br)c3)c1)O2 (stereo not given)	89% (inactive)
CC(=O)Oc1ccc(/C=N/NC(N)=S)nc1	18.4% (inactive)
C=C1C(=O)O[C@H]2[C@H]1CC/C(COC(=O)NCCc1c[nH]c3ccc(OC)cc13)=C\CC[C@@]1(C)O[C@@H]21	26.9% (inactive)
COc1ccc(OC)c(-c2cc(-c3ccc(Cl)cc3)c3c(N)c(C(=O)c4ccc(Cl)cc4)sc3n2)c1	86.2% (inactive)
Cc1cccc(NC(=O)Nc2ccc(-c3ccc4c(c3)NC(=O)/C4=C\c3ccc[nH]3)cc2)c1	15.3% (inactive)
CCOc1cccc(-c2nc(N)nc(Nc3ccccc3SSc3ccccc3Nc3nc(N)nc(-c4cccc(OCC)c4)n3)n2)c1	70.1% (inactive)
